Measurements reported in PubChem BioAssay (Tox21).
Several values for one entry are separate records, joined by “and”; a condition that tells them apart may be missing. Equal values may be shown once. Inconclusive results are not listed. Where a call stands in place of a potency, no number is given. More than one record can exist for a structure, and the calls need not agree. Activity calls are given as the source filed them. Calls come from the whole dose curve; as a rule, active = well fitted curve in the direction sought with a large enough effect in the repeat runs; inconclusive = weak or mixed curves; inactive = no such curve, though single readings can be large; an effect the other way counts as inactive or inconclusive.

How the values were obtained:
[1] = qHTS RealTime-Glo MT Cell Viability Assay in HepG2 cells - 24 hour (AID 1224867); note: nearly all actives have a fitted effect of over 50% in size
Procedure, shortened: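 Tox21 10K library screened in qHTS format on HepG2 cells carrying RealTime-Glo reagents. Compounds were added after a 5 h preincubation, and the luminescent signal from continuous culture was measured repeatedly during 40 h treatment.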

[2] = qHTS RealTime-Glo MT Cell Viability Assay in HEK293 cells - 32 hour (AID 1224868); note: nearly all actives have a fitted effect of over 50% in size; note: potency is the fitted concentration of half-maximal effect
Procedure, shortened: (§1)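 Luminescence generated by NanoLuc from substrate produced by living HEK293 cells served as the viability signal. Each value reflects the reading at its stated time point during continuous 40 h compound exposure at 37 C.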

[3] = A CellTox Green Cytotoxicity Assay to monitor cytotoxicity in HEK293 cells - 0 hour (AID 1224869); note: nearly all actives have a fitted effect of over 50% in size; note: potency is the fitted concentration of half-maximal effect
Procedure, shortened: (§2)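 Cytotoxicity was tracked continuously in HEK293 cells by a DNA-binding dye excluded from viable cells. Compounds were transferred in DMSO 5 h after seeding; fluorescence was recorded at intervals up to 40 h.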

[4] = qHTS RealTime-Glo MT Cell Viability Assay in HepG2 cells - 40 hour (AID 1224870); note: nearly all actives have a fitted effect of over 50% in size
Procedure, shortened: (§3)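 HepG2 cells mixed with RealTime-Glo MT reagents (NanoLuc plus cell-permeant prosubstrate) were seeded at 600 cells/well, incubated 5 h at 37 C/5% CO2, then pinned with compounds in DMSO; nonlytic luminescence tracked viability during 40 h treatment.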

[5] = A CellTox Green Cytotoxicity Assay to monitor cytotoxicity in HEK293 cells - 40 hour (AID 1224871); note: nearly all actives have a fitted effect of over 45% in size; note: potency is the fitted concentration of half-maximal effect
Procedure, shortened: as §2

[6] = qHTS RealTime-Glo MT Cell Viability Assay in HEK293 cells - 16 hour (AID 1224872)
Procedure, shortened: as §1

[7] = qHTS RealTime-Glo MT Cell Viability Assay in HepG2 cells - 8 hour (AID 1224873); note: nearly all actives have a fitted effect of over 55% in size
Procedure, shortened: as §3

[8] = qHTS RealTime-Glo MT Cell Viability Assay in HEK293 cells - 40 hour (AID 1224874); settings: RealTime-Glo luminescence; max response: stronger effect = lower value; note: nearly all actives have a fitted effect of over 50% in size; note: potency is the fitted concentration of half-maximal effect
Procedure, shortened: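 Nonlytic bioluminescent viability monitoring. HEK293 at 600 cells/well with reagent; 5 h settle; compound transfer by pintool; plates held at 37 C and read at set time points.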

CC(C)(Cl)Cl
outcome [1]: inactive | Potency [2]: inactive | Potency [3]: inactive | outcome [4]: inactive | Potency [5]: inactive | outcome [6]: inactive | outcome [7]: inactive | max response [8]: 0.337% (inactive) and 2.87% (inactive)

OCCN(CCO)CCO
outcome [1]: inactive | Potency [2]: inactive | Potency [3]: inactive | outcome [4]: inactive | Potency [5]: inactive | outcome [7]: inactive | max response [8]: -6.59% (inactive) and 8.79% (inactive)

CCCC1COC(Cn2cncn2)(c2ccc(Cl)cc2Cl)O1 (stereo not drawn)
outcome [1]: inactive | Potency [2]: 22.3 µM (active) and 24.5 µM (active) | Potency [3]: inactive | outcome [4]: inactive | outcome [7]: inactive | Potency [8]: 25 µM (active) and 21.9 µM (active)

CCC[N+](=O)[O-]
outcome [1]: inactive | Potency [2]: inactive | Potency [3]: inactive | outcome [4]: inactive | Potency [5]: 38.2 µM (active) and inactive | outcome [7]: inactive | max response [8]: 7.7% (inactive)

C#CCN(C)[C@H](C)Cc1ccccc1
outcome [1]: inactive | Potency [2]: inactive | Potency [3]: inactive | outcome [4]: inactive | Potency [5]: inactive | outcome [6]: inactive | outcome [7]: inactive | max response [8]: 3.52% (inactive) and 3.78% (inactive)

O=NN1CCCC1
outcome [1]: inactive | Potency [2]: inactive | Potency [3]: inactive | outcome [4]: inactive | Potency [5]: inactive | outcome [7]: inactive | max response [8]: -15.8% (inactive) and -5.95% (inactive)

CC1C=[C-]C=C1.[C-]#[O+].[C-]#[O+].[C-]#[O+].[Mn]
outcome [1]: inactive | Potency [2]: inactive | Potency [3]: inactive | outcome [4]: inactive | Potency [5]: inactive | outcome [6]: inactive | outcome [7]: inactive | max response [8]: 5.97% (inactive) and 3.98% (inactive)

CCOP(OCC)OCC
outcome [1]: inactive | Potency [2]: inactive | Potency [3]: inactive | outcome [4]: inactive | Potency [5]: inactive | outcome [7]: inactive | max response [8]: 7.3% (inactive) and 7.34% (inactive)

c1ccc2c(c1)oc1ccccc12
outcome [1]: inactive | Potency [2]: inactive | Potency [3]: inactive | outcome [4]: inactive | outcome [7]: inactive | max response [8]: -5.88% (inactive) and -12.6% (inactive)

CCCN(CCC)c1c([N+](=O)[O-])cc(C(F)(F)F)cc1[N+](=O)[O-]
outcome [1]: inactive | Potency [2]: inactive | Potency [3]: 1.55 µM (active) and inactive | outcome [4]: inactive | Potency [5]: inactive | outcome [6]: inactive | outcome [7]: inactive | max response [8]: -12.8% (inactive) and 1.59% (inactive)

CCN(CC)c1ccccc1
outcome [1]: inactive | Potency [2]: inactive | Potency [3]: inactive | outcome [4]: inactive | Potency [5]: inactive | outcome [7]: inactive | max response [8]: 8.36% (inactive) and 18.4% (inactive)

Clc1ccccc1Cl
outcome [1]: inactive | Potency [2]: inactive | Potency [3]: inactive | outcome [4]: inactive | Potency [5]: inactive | outcome [7]: inactive

CCNc1nc(NC(C)(C)C)nc(SC)n1
outcome [1]: inactive | Potency [2]: 43.1 µM (active) | Potency [3]: inactive | outcome [4]: inactive | Potency [5]: inactive | outcome [6]: inactive | outcome [7]: inactive | Potency [8]: 27.2 µM (active)

O=C1CCCN1
outcome [1]: inactive | Potency [2]: inactive | Potency [3]: inactive | outcome [4]: inactive | Potency [5]: inactive | outcome [6]: inactive | outcome [7]: inactive | max response [8]: 1.24% (inactive) and -5.73% (inactive)

CC(C)C#N
outcome [1]: inactive | Potency [2]: inactive | Potency [3]: inactive | outcome [4]: inactive | Potency [5]: inactive | outcome [7]: inactive | max response [8]: 8.8% (inactive) and 1.31% (inactive)
